Test results as given in ChEMBL document CHEMBL4513216, “Probing the Open Global Health Chemical Diversity Library for Multistage-Active Starting Points for Next-Generation Antimalarials” (ACS Infect Dis, 2020).
Screen size: about 69,000 compounds; about 8,600 (12%) showed an effect of 50% or more. This excerpt belongs to a sample that is enriched for strong results.

test system: Plasmodium berghei; test: Screen against P. berghei liver stage (PbLuc), transformed with Luciferase, at 10uM; assay type: functional, HepG2; conditions: tested at 10 uM

Question: How did the INHIBITION turn out when CCCn1ncc(-c2ccnc(NC3CCSC3)n2)c1C (stereo not drawn) was run?
Answer: The INHIBITION was 49.9%.

Question: CCOCCOc1ccc(S(=O)(=O)N2CCc3c(nc[nH]c3=O)C2)cc1 was tested. Which INHIBITION did it give?
Answer: The INHIBITION was 5.05%.

Question: For CN(C)c1ccc(CNC(=O)Nc2ccc(S(=O)(=O)C(F)F)cc2)cc1, which INHIBITION is on record?
Answer: The INHIBITION was -3.99%.

Question: For COc1ccc2c(c1)OCC(Cc1ccnc(N)n1)C2 (stereo not drawn), which INHIBITION is on record?
Answer: Its INHIBITION is 11%.

Question: Which INHIBITION does the source give for Cn1nccc1C(=O)N1CCOC(Cc2cccnc2)C1 (stereo not drawn) here?
Answer: Its INHIBITION is 39.2%.

Question: For Cc1cc(C)n2ncc(CN3CCC(n4cc(CCO)nn4)CC3)c2n1, which INHIBITION is on record?
Answer: The INHIBITION was 58.6%.

Question: Which INHIBITION does the source give for CCn1cc(-n2cc3nc(N4CCCC4)[nH]cc-3c2=O)cn1 here?
Answer: Its INHIBITION is -29.6%.

Question: How did the INHIBITION turn out when CCOc1c(F)cccc1C(=O)N(C)CCc1ccccn1 was run?
Answer: Its INHIBITION is 24.7%.

Question: With Cc1csc(C2(NCc3nnc(-c4ccco4)o3)CCCC2)n1 as the molecule, how does the INHIBITION read?
Answer: Its INHIBITION is 32.9%.

Question: For COc1cccc(CN2C[C@@H]3COC[C@]3(COCc3ccccn3)C2)c1, which INHIBITION is on record?
Answer: The INHIBITION was 53.2%.

Question: Nc1nccnc1C1CN(C(=O)COc2cccnc2)CCO1 (stereo not drawn) was tested. Which INHIBITION did it give?
Answer: Its INHIBITION is -50.3%.

Question: Cn1cnc2c1C(COCc1cccnc1)N(Cc1nccs1)CC2 (stereo not drawn) was tested. Which INHIBITION did it give?
Answer: The INHIBITION was 20.1%.

Question: For O=C(NS(=O)(=O)c1cnn(-c2ccccc2F)c1)c1ccoc1, which INHIBITION is on record?
Answer: Its INHIBITION is -17.4%.

Question: With Cc1ccc(C(=O)NCCN2CCOCC2)cc1N(C)S(C)(=O)=O as the molecule, how does the INHIBITION read?
Answer: The INHIBITION was 55.5%.

Question: For CC(NC(=O)NCCCO)c1ccc2c(c1)OCCO2 (stereo not drawn), which INHIBITION is on record?
Answer: Its INHIBITION is 52.1%.

Question: For OCC1(O)CCCN(Cc2noc(-c3ccccc3)n2)CC1 (stereo not drawn), which INHIBITION is on record?
Answer: Its INHIBITION is 41.2%.

Question: CNC(=O)c1sc2ccccc2c1CC1CCCCN1Cc1ncc[nH]1 (stereo not drawn) was tested. Which INHIBITION did it give?
Answer: The INHIBITION was 42.2%.

Question: Which INHIBITION does the source give for COc1ccnc(CN2CCCC(CCc3ccccc3)C2)c1OC (stereo not drawn) here?
Answer: The INHIBITION was 75.7%.

Question: CCn1c(Cn2cncn2)nnc1C1CCN(Cc2ccccn2)CC1 was tested. Which INHIBITION did it give?
Answer: Its INHIBITION is 3.88%.

Question: For CCN(C)S(=O)(=O)N1C[C@H]2CC[C@@H](C1)N(Cc1cscn1)C2=O, which INHIBITION is on record?
Answer: The INHIBITION was -23.7%.

Question: CCN(CC)CC1CCN(Cc2ccn(C)c(=O)c2)CC1 was tested. Which INHIBITION did it give?
Answer: Its INHIBITION is -18%.

Question: CN(C(=O)CC1=CCCCC1)C1CCCN(CCc2ccccc2)C1 (stereo not drawn) was tested. Which INHIBITION did it give?
Answer: Its INHIBITION is 59.2%.

Question: How did the INHIBITION turn out when CS(=O)(=O)NC1CCN(Cc2ccc(OCc3ccccn3)cc2)CC1 was run?
Answer: The INHIBITION was -1.83%.

Question: Which INHIBITION does the source give for COc1ccc(S(N)(=O)=O)cc1C(=O)N(C)Cc1cc(C)on1 here?
Answer: Its INHIBITION is 51.2%.

Question: Which INHIBITION does the source give for O=C(NC1CCS(=O)(=O)C1)c1cn(C2CC2)c(=O)c2ccccc12 (stereo not drawn) here?
Answer: Its INHIBITION is 43.9%.

Question: How did the INHIBITION turn out when CN(C)CCNC(=O)c1ccccc1NC(=O)c1cc(Cl)ccc1Cl was run?
Answer: Its INHIBITION is 44.4%.

Question: How did the INHIBITION turn out when CN1CCN(CCOc2ccc(NC(=O)c3cnc[nH]3)cc2)CC1 was run?
Answer: The INHIBITION was 1.04%.

Question: For CC(C)CCn1cc(C(C(=O)O)N2CCC(c3ccncc3)CC2)cn1 (stereo not drawn), which INHIBITION is on record?
Answer: Its INHIBITION is 23.9%.

Question: Which INHIBITION does the source give for Cc1cc(-c2cnc(N3CCNC(=O)C3)nc2-c2ccoc2C)on1 here?
Answer: Its INHIBITION is 14.7%.

Question: For COCCN1CCC(NCc2cc(F)ccc2F)C1 (stereo not drawn), which INHIBITION is on record?
Answer: The INHIBITION was -14%.

Question: Which INHIBITION does the source give for CC(C)NS(=O)(=O)c1cc(C(=O)O)cc(-c2ccccc2F)c1 here?
Answer: Its INHIBITION is -108%.

Question: For CC(C)NC(=O)N1CCN(Cc2ccccn2)CC2(CC(=O)N(C)C2)C1 (stereo not drawn), which INHIBITION is on record?
Answer: Its INHIBITION is 42.4%.

Question: For CCc1nc(CN2CCN(c3ncnc4cc(F)ccc34)CC2)no1, which INHIBITION is on record?
Answer: Its INHIBITION is 91.8%.

Question: How did the INHIBITION turn out when COc1ccccc1NC(=O)NCCCC(=O)Nc1cn[nH]c1 was run?
Answer: Its INHIBITION is -12.1%.

Question: For Cc1nc(N)ccc1CC1COc2ccccc2C1 (stereo not drawn), which INHIBITION is on record?
Answer: Its INHIBITION is -27.9%.

Question: For Cc1nc(CN2CC3(CCN(c4ncccn4)C3)CC2=O)cs1 (stereo not drawn), which INHIBITION is on record?
Answer: Its INHIBITION is 18.2%.

Question: O=C1CCN(C(=O)NCc2cccc(Oc3ccccc3)c2)CCN1 was tested. Which INHIBITION did it give?
Answer: Its INHIBITION is 3.63%.

Question: Which INHIBITION does the source give for CNC(=O)c1cnc(C=Cc2cc(OC)c(O)c(OC)c2)s1 here?
Answer: The INHIBITION was 50%.

Question: O=C1CC2(CCN(C(=O)c3ccccn3)CC2)Oc2c(Br)cc(Br)cc21 was tested. Which INHIBITION did it give?
Answer: The INHIBITION was 34.2%.

Question: For Cn1cnc(S(=O)(=O)N2C[C@H]3CC[C@@H](C2)N(Cc2ccccn2)C3)c1, which INHIBITION is on record?
Answer: The INHIBITION was 20.9%.

Question: How did the INHIBITION turn out when COCCC(=O)N[C@H]1CN(c2nc(C)c3c(n2)CCCC3)C[C@@H]1C1CC1 was run?
Answer: The INHIBITION was 20.4%.

Question: Which INHIBITION does the source give for CN1CCC(Oc2ccc(NC(=O)c3ccccc3)cc2)CC1 here?
Answer: Its INHIBITION is 21.7%.

Question: How did the INHIBITION turn out when Cc1cc(=O)n(CC(=O)NC(C)C)c(Nc2ccc(F)c(C)c2)n1 was run?
Answer: Its INHIBITION is 64.2%.

Question: For COc1cccc(CNCC2(COc3cccnc3)C[C@@H](O)[C@@H](O)C2)c1 (stereo partly drawn), which INHIBITION is on record?
Answer: Its INHIBITION is 46.4%.

Question: COc1ccnc(N2CCC(OCCN3CCCCC3)C2)n1 (stereo not drawn) was tested. Which INHIBITION did it give?
Answer: The INHIBITION was 42.4%.

Question: CN(Cc1ccncc1)C(=O)NCc1cn(-c2ccccc2)nn1 was tested. Which INHIBITION did it give?
Answer: The INHIBITION was 56.3%.

Question: O=C(NCCCN1CCOCC1)c1ccc(Cl)cc1Cl was tested. Which INHIBITION did it give?
Answer: Its INHIBITION is -4.52%.

Question: Which INHIBITION does the source give for CC(C)OCCCNC(=O)C1CC(=O)N(c2n[nH]c3cccc(F)c23)C1 (stereo not drawn) here?
Answer: Its INHIBITION is -10.9%.

Question: Which INHIBITION does the source give for Cc1ccc(CC(=O)N(C)CC2(O)CCCN(c3ccccn3)C2)s1 (stereo not drawn) here?
Answer: Its INHIBITION is -2.11%.

Question: Which INHIBITION does the source give for Cc1ccc2cccc(S(=O)(=O)N(C)CC3CCN(C)C3)c2n1 (stereo not drawn) here?
Answer: Its INHIBITION is 16%.

Question: CCn1cnnc1C1CCN(C(=O)c2cnc(C)s2)CC1 was tested. Which INHIBITION did it give?
Answer: Its INHIBITION is 27.6%.

Question: With Cn1cc(Cl)cc1C(=O)N1CCN(Cc2cccs2)CC1 as the molecule, how does the INHIBITION read?
Answer: Its INHIBITION is -13.575%.

Question: How did the INHIBITION turn out when COCCN1CCC(CNC(=O)c2c[nH]c(=O)c(Cl)c2)CC1 was run?
Answer: Its INHIBITION is -16%.

Question: How did the INHIBITION turn out when CN1CCC2(COCCN(Cc3ccc4c(c3)OCO4)C2)C1 (stereo not drawn) was run?
Answer: The INHIBITION was 61.5%.

Question: With CN(C)c1cccc(C(=O)Nc2cn(C)c(=O)n(C)c2=O)c1 as the molecule, how does the INHIBITION read?
Answer: The INHIBITION was 31.2%.

Question: With O=c1occ(CN2CCCCCC2)c(O)c1CN1CCCCCC1 as the molecule, how does the INHIBITION read?
Answer: The INHIBITION was 25.8%.

Question: Cn1cc(CN2C[C@@H]3CCCO[C@@H]3[C@H](NC(=O)CC3CC3)C2)cn1 was tested. Which INHIBITION did it give?
Answer: The INHIBITION was 11.4%.

Question: For Cc1cc(NCCc2nnc(N)s2)nc(-c2ccccc2)n1, which INHIBITION is on record?
Answer: The INHIBITION was -13.3%.

Question: For COc1ccc(C(=O)C2CCCN(c3cnccn3)C2)c(C)c1 (stereo not drawn), which INHIBITION is on record?
Answer: Its INHIBITION is 25.5%.

Question: With Cc1ccc(CN2Cc3nccn3CC(Cn3cccn3)C2)s1 (stereo not drawn) as the molecule, how does the INHIBITION read?
Answer: The INHIBITION was 45.7%.

Question: COCCCN1CCN(C(=O)C(c2cccc(F)c2)N(C)C)CC1 (stereo not drawn) was tested. Which INHIBITION did it give?
Answer: Its INHIBITION is 50.1%.

Question: How did the INHIBITION turn out when Cc1cncc(C2CCCN(C(=O)c3c[nH]c(=O)[nH]c3=O)C2)n1 (stereo not drawn) was run?
Answer: Its INHIBITION is 11%.

Question: With CN(C)CCOCc1cncc2c1CCN(C1CCOCC1)C2 as the molecule, how does the INHIBITION read?
Answer: Its INHIBITION is 12.6%.

Question: With CC(C)NC(=O)C1Cc2nc(-c3ccsc3)sc2N1CC1CC1 (stereo not drawn) as the molecule, how does the INHIBITION read?
Answer: The INHIBITION was 23.3%.

Question: Cc1cc(C(=O)N2CCOC(c3nc(C(C)C)n[nH]3)C2)no1 (stereo not drawn) was tested. Which INHIBITION did it give?
Answer: Its INHIBITION is 25.1%.

Question: For O=C(CN1CCS(=O)(=O)CC1)NC1CCCc2ccccc21 (stereo not drawn), which INHIBITION is on record?
Answer: The INHIBITION was -17.2%.

Question: For Cc1ccc(CS(=O)(=O)CC(=O)NCCCOC(C)C)cc1, which INHIBITION is on record?
Answer: The INHIBITION was 15.6%.

Question: With O=C(NCC1CCOC1)Nc1ccc(Oc2cccc(F)c2)nc1 (stereo not drawn) as the molecule, how does the INHIBITION read?
Answer: The INHIBITION was -8.15%.
